From PubChem BioAssay AID1117319 (Southern Research Institute, 2015)
Several values for one entry are separate records, joined by “and”; a condition that tells them apart may be missing. Identical values can stand only once. Out of some 260,000 compounds screened, about 1,500 (0.58%) were called active. Not shown: some 5% with an inconclusive outcome. Not all results are given here. Potency and affinity values are given separately. Unmarked numbers belong to inactive results.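 The calls were made as follows: active = inhibition above a set limit at one or more doses, reproduced on every date tested; inconclusive = results disagree between test dates, or hit never tested in dose response; inactive = the rest.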

The molecules below were run against Virion infectivity factor (Human immunodeficiency virus type 1 group M subtype B (isolate BH10)) + Virion infectivity factor (Human immunodeficiency virus type 1 group M subtype B (isolate BRU/LAI)) + Virion infectivity factor (Human immunodeficiency virus type 1 group M subtype B (isolate PCV12)) + Virion infectivity factor (Human immunodeficiency virus type 1 group M subtype B (isolate HXB2)) + DNA dC->dU-editing enzyme APOBEC-3G (Homo sapiens) (UniProt P69720+P69721+P69722+P69723+Q9HC16) (assay: inhibitors of Vif binding to APOBEC3G peptide, primary screen, biochemical, TR-FRET, GST-Vif 1-94, biotin-A3G peptide, dose response retest (AID 1117319;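 also: Vif residues 1-94 fused to GST binding biotinylated APOBEC3G peptide 110-148; 0% = full assay without inhibitor and 100% = GST in place of GST-Vif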)). Settings: active compounds read high.

SMILES	inhibition
O=C1C2C3CCC(C3)C2C(=O)N1CNc1ccccc1 (stereo not given)	-1.35%
Cc1ccc2[nH]c(=O)c(CN(C(=O)c3cccc([N+](=O)[O-])c3)C(C)(C)C)cc2c1	-6%
CN(Cc1ccccc1)S(=O)(=O)c1ccc(Cl)c(C(=O)NCCCN2CCOCC2)c1	-5.26%
CC1(OC(=O)CCc2ccccc2)C(=O)C=C2C=C(c3ccc(C#N)cc3)N(C(CO)CO)C=C2C1=O (stereo not given)	0.31%
CC1(OC(=O)C2CCCC2)C(=O)C=C2C=C(c3ccsc3)N(C(CO)CO)C=C2C1=O (stereo not given)	15.2%
CC(C)CN1C=C2C(=O)C(C)(OC(=O)C3CCCC3)C(=O)C=C2C=C1c1ccsc1 (stereo not given)	28.7%
CC1(OC(=O)CCc2ccccc2)C(=O)C=C2C=C(c3ccc(C#N)cc3)N(CC3CC3)C=C2C1=O (stereo not given)	-1.42%
COc1ccc(-c2ccc(SCC(=O)N3CCOCC3)nn2)cc1OC	2.85%
COc1ccccc1OCCCC(=O)Nc1nnc(C2CCCO2)s1 (stereo not given)	-0.39%
Cc1nn2c(=S)[nH]nc2[nH]c1=O	14.1%
Cc1n[nH]c(=S)n(/N=C/c2cccs2)c1=O	-1.81%
COC(=O)[C@H]1C[C@@H]1[C@H](NC(=O)OCc1ccccc1)c1ccccc1	-8.43%
COC(=O)[C@H]1C[C@@H]1[C@H](NC(=O)[C@H]1C[C@@H]1[C@H](NC(=O)OCc1ccccc1)c1ccccc1)c1ccccc1	25.9%
Cc1ccc2cc3cc(C(=O)NCCCN4CCCC4)oc3nc2c1	-1.36%
CC1=NN(c2cc(Cl)c(S(=O)(=O)O)cc2Cl)C(=O)C1	8.79%
O=C(O)C1=NN(c2ccccc2)C(=O)C1	13.7%
COCCCn1c(SCC(N)=O)nnc1-c1ccccc1	2.76%
C=CCN1C(=O)/C(=C/c2ccsc2)SC1=S	21.3%
COc1ccc(CN(CC(=O)NC2CCCC2)C(=O)c2onc(C(N)=O)c2N)cc1	30.2%
COc1cccc(CN2C(=O)CN(C3CCCCC3)C(=O)C2c2ccc(F)cc2)c1 (stereo not given)	1.82%
CC1=CC(C)(C)Nc2ccc(OC(=O)CCN3C(=O)c4ccccc4C3=O)cc21	3.55%
Cc1ccc(OC(=O)c2cccnc2)cc1	-1.57%
CC1=CC(C)(C)Nc2ccc(OC(=O)c3ccco3)cc21	16.4%
CC1=CC(C)(C)Nc2ccc(OC(=O)CN3C(=O)c4ccccc4C3=O)cc21	19.2%

SMILES	inhibition
CC(Oc1ccccc1F)C(=O)/C=C/N(C)C (stereo not given)	5.44%
O=C(Nc1ccc(Oc2ccccc2)nc1)C1CCCCN1Cc1ccco1 (stereo not given)	9.99%
O=C(Nc1cccnc1)c1ccc(S(=O)(=O)c2ccccc2)cc1	-0.77%
O=C(NCc1ccccc1)C(=O)NCC1OCCCN1S(=O)(=O)c1cccs1 (stereo not given)	-3.27%
NC(=O)Nn1c(CCC(=O)O)ccc1-c1ccc(Cl)cc1	3.68%
NC(=O)Nn1c(CCC(=O)O)ccc1-c1ccc(F)cc1	4.46%
Cc1nc(-c2cc(C#N)c(Sc3cccc(C(F)(F)F)c3)nc2C)cs1	-11.1%
COCCN(C(=O)COC(=O)c1cc2ccccc2cc1O)c1c(N)n(Cc2ccccc2)c(=O)[nH]c1=O	0.53%
CCOc1c(Cl)cc(CNc2ccc(N3CCCC3)cc2)cc1OC	-0.34%
CCOc1ccc(C(=O)Nc2ccc(N3CCCC3)cc2)cc1	-1.32%
Cc1ccc2cc(CN(CCN(C)C)C(=S)Nc3ccccc3)c(=O)[nH]c2c1C	17%
CCOc1ccc(C2CC(=O)NC(SC)=C2C#N)cc1 (stereo not given)	-1.81%
CS/C(=N\S(=O)(=O)c1cccs1)Nc1ccc(Cl)cc1	3.6%
COc1ccc(OC)c(C2C(C(=O)Nc3ccccc3OC)=C(C)Nc3nc(CCCO)nn32)c1 (stereo not given)	18.4%
COc1ccc(C2C(C(=O)Nc3ccc(F)cc3)=C(C)Nc3nc(CCCO)nn32)cc1 (stereo not given)	-0.37%
Nc1ccc(C(=O)N(CCO)CCO)cc1	2.26%
OCCN(CCO)c1ccc2ccccc2c1	9.83%
CN(CC(=O)Nc1ccc(F)cc1)C(=O)C1CCCC1	-2.12%
O=C(Cn1c(=O)n(Cc2ccco2)c(=O)c2c3c(sc21)CCCC3)Nc1ccccc1	-1.14%
O=c1c2c3c(sc2n(CCN2CCCCC2)c(=O)n1Cc1ccco1)CCCCC3	30.5%
FC(F)(F)c1cnc(Oc2ccc(-c3nnco3)cc2)c(Cl)c1	-4.28%
Oc1ccc(Br)cc1/C=N/n1c(COc2ccccc2)n[nH]c1=S	23.7%
Cc1ccc(S(=O)(=O)Cc2ccc(C(=O)NCc3cccs3)o2)cc1	2.29%
CSc1ccccc1NC(=O)c1cccnc1	-0.88%

SMILES	inhibition
CCN=c1scc(C)n1/N=C/c1cc(Br)c(O)c(OC)c1	10.6%
C=C(C)CN=c1scc(C)n1/N=C/c1ccco1	7.84%
CN=c1scc(C)n1/N=C/c1ccc(O)cc1O	6.79%
CN=c1scc(C)n1/N=C/c1ccc(O)cc1	3.18%
CCN=c1scc(C)n1/N=C/c1ccsc1	24.1%
CN=c1scc(C)n1/N=C/c1cc(Br)c(O)c(Br)c1	27.7%
O=C(Oc1coc(CSc2ncccn2)cc1=O)c1cccc([N+](=O)[O-])c1	-1.78%
O=C(Cc1ccccc1[N+](=O)[O-])NCC(=O)c1ccc2c(c1)OCO2	-9.24%
CC(CCc1ccccc1)N(C)CC(O)c1cccc([N+](=O)[O-])c1 (stereo not given)	-11.1%
Nc1ccn([C@@H]2O[C@H](CNCc3cccc(OC4CCCC4)c3)[C@@H](O)[C@H]2O)c(=O)n1	3.81%
COc1ccc([C@@H]2C[C@@H](c3ccccc3)Oc3cc(OC)cc(OC)c32)cc1	-2.19%
Clc1ccc(OCCCc2nc(-c3cccnc3)no2)c(Cl)c1	21.6%
CC(C)c1ccc(-c2nc(N3CCCCC3)[nH]c(=O)c2C#N)cc1	-2.18%
N#Cc1c(N2CCN(c3ccc(F)cc3)CC2)nc(N)c2c(N)nc3c(c12)CC(=O)N3C1CC1	1.08%
CN(CCC#N)C(=O)COC(=O)c1ccc(Cl)cc1O	6.5%
COc1ccc(-n2nnnc2-c2cnc3cc4c(cc3c2C)OCO4)cc1	2.05%
O=C(Cn1c2c(c(-c3ccccc3Cl)cc1=O)CCC2)NCCCN1CCOCC1	22.2%
CCCCNC(=O)Cn1c2c(c(-c3ccccc3Cl)cc1=O)CCC2	11.2%
CC(=O)c1ccc(NC(=S)N2CCCC(C(F)(F)F)C2)cc1 (stereo not given)	-3.97%
COC(=O)C1=C(C)Nc2[nH]c(=S)[nH]c(=O)c2C1c1ccc(O)cc1 (stereo not given)	-3.71%
Cc1ccc(C2C3=C(CCCC3=O)Nc3[nH]c(=S)[nH]c(=O)c32)cc1 (stereo not given)	15.3%
COc1ccc(Nc2ccc([N+](=O)[O-])cc2[N+](=O)[O-])cc1	-7.01%
O=C(NC(=O)c1ccccc1)NC1(C(F)(F)F)OCCO1	-4.29%
O=C(NCC1CCCO1)C(c1cccnc1)N(C(=O)Cc1cccs1)c1ccccc1 (stereo not given)	28.6%

SMILES	inhibition
Cc1ccc2c(c1)CC1(CN2C)C(=O)OC(C)(C)OC1=O	24.2%
COc1ccc2c(c1)C(=O)N(c1ccc(C)cc1)C(=O)C2	1.47%
CCOC(=O)C1=C(C)N(c2ccc(OCC)cc2)C(=O)/C1=C\c1ccco1	10.7%
CC1=NN(c2ccccc2)C(=O)/C1=C/C=C/c1ccccc1	5.22%
Cc1ccc(N2C(=O)c3n[nH]c(C)c3C2c2ccco2)cc1 (stereo not given)	-7.3% and 4.08%
O=C1NC(=O)C(=CC=Cc2ccccc2)S1	2.69%
CC(C)c1ccc(CN(C(=O)/C=C/c2ccco2)C2CCS(=O)(=O)C2)cc1 (stereo not given)	30.9%
Cc1ccc(CC2S/C(=N/N=C/c3ccco3)NC2=O)cc1 (stereo not given)	4.38%
CCc1ccc(N2C(=O)C3ON(c4ccccc4)C(c4ccco4)C3C2=O)cc1 (stereo not given)	-3.31%
Cc1n[nH]c(=O)n1-c1ccc(C(C)C)cc1	-7.48%
COc1ccc2[nH]c(C(=O)Nc3cccc(C)n3)cc2c1	-5.53%
CCOc1cc(C#N)ccc1OCC(=O)N1CCN(C(=O)c2cccs2)CC1	-1.5%
Cc1cccc(C)c1OCC(=O)NCC1CCCO1 (stereo not given)	-4.95%
CCOCCCNC(=O)/C=C1\Sc2ccccc2N(Cc2ccccc2F)C1=O	-8.36%
CCOC(=O)c1ccccc1NS(=O)(=O)c1ccc(S(=O)(=O)N2CCCC2)cc1	2.58%
Cc1ccc(C)c(NC(=O)CN(C)C(=O)c2cccc(S(=O)(=O)N(C)C)c2)c1	5.71%
COc1ccc(NC(=O)CN(C)C(=O)c2ccc3ccccc3c2)cc1	7.66%
CN(CC(=O)Nc1cccc(F)c1)C(=O)c1ccc(C(=O)c2ccccc2)cc1	0.25%
O=C(NNC(=O)c1cccc(-n2cccc2)c1)c1ccccc1	7.05%
COc1ccc(NC(=O)CN(C)C(=O)c2cccc(Oc3ccccc3)c2)cc1	-4.86%
Cc1ccc(C)c(NC(=O)CN(C)C(=O)c2cccc(N3C(=O)CCC3=O)c2)c1	-0.71%
O=C(NNC(=O)c1cccc(-n2cccc2)c1)c1ccc(F)cc1	16%
CN(CC(=O)Nc1cccc(F)c1)C(=O)c1cccc(N2C(=O)CCC2=O)c1	-2.88%
